PubChem BioAssay AID1159580 (chemical genetic matrix, 2015)
Several values for one entry are separate records, joined by “and”; a condition that tells them apart may be missing. Equal entries are not always repeated. Out of some 5,500 compounds screened, about 2,000 (36%) were called active. Not shown: some 18% with an inconclusive outcome. Cut-off read from the data, not from the text of the source: active = normalized growth mostly below about 0.91 (no sharp cut-off); inconclusive = no clear call, values can overlap the other calls; inactive = mostly above about 0.92. The list shows a part of the results.

Test: chemical genetic growth profiling, strain panel (AID 1159580);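 note: tested at 20 µM; growth read once vehicle control cultures reached saturation at 30 °C; 1 = growth at the plate median or of vehicle wells; lower values mean less growth of the strain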
Settings: S. cerevisiae deletion strains, growth OD

Measured: normalized growth

CCCCCCCCCCCC[C@H](C(=O)O)[C@@H](C)C(=O)O
active: locus YJL129C, strain trk1, hits give low values 0.797
inactive: locus YAL013W, strain DEP1, hits give low values 0.992 | locus YAL021C, strain ccr4, hits give low values 1.02 | locus YAL026C, strain drs2, hits give low values 0.952 | locus YAL030W, strain snc1, hits give low values 0.984 | locus YBL061C, strain skt5, hits give low values 0.982 | locus YBR009C, strain hhf1, hits give low values 0.994 | locus YBR021W, strain FUR4, hits give low values 0.995 | locus YBR023C, strain chs3, hits give low values 0.982 | locus YBR171W, strain sec66, hits give low values 0.936 | locus YBR229C, strain ROT2, hits give low values 0.993 | locus YBR231C, strain swc5, hits give low values 0.986 | locus YBR279W, strain paf1, hits give low values 0.976 | locus YCL011C, strain gbp2, hits give low values 0.995 | locus YCL016C, strain dcc1, hits give low values 0.996 | locus YCL029C, strain bik1, hits give low values 1.02 | locus YCL061C, strain MRC1, hits give low values 0.963 | locus YCL069W, strain vba3, hits give low values 0.975 | locus YCR088W, strain abp1, hits give low values 0.976 | locus YDL005C, strain med2, hits give low values 0.995 | locus YDL035C, strain GPR1, hits give low values 0.995 | locus YDL040C, strain nat1, hits give low values 0.977 | locus YDL074C, strain BRE1, hits give low values 0.986 | locus YDL101C, strain DUN1, hits give low values 1.02 | locus YDL134C, strain PPH21, hits give low values 0.993 | locus YDL185W, strain tfp1, hits give low values 1.03 | locus YDL192W, strain arf1, hits give low values 1.01 | locus YDR001C, strain nth1, hits give low values 0.966 | locus YDR069C, strain doa4, hits give low values 0.999 | locus YDR101C, strain arx1, hits give low values 1.01 | locus YDR137W, strain rgp1, hits give low values 0.929 | locus YDR150W, strain NUM1, hits give low values 0.998 | locus YDR159W, strain sac3, hits give low values 0.902 | locus YDR162C, strain NBP2, hits give low values 1.01 | locus YDR195W, strain ref2 0.98 | locus YDR297W, strain sur2, hits give low values 0.976 | locus YDR318W, strain mcm21, hits give low values 1.02 | locus YDR334W, strain swr1, hits give low values 0.985 | locus YDR335W, strain msn5, hits give low values 0.986 | locus YDR388W, hits give low values 1.01 | locus YDR392W, strain spt3, hits give low values 0.832 | locus YDR502C, strain sam2, hits give low values 1.02 | locus YEL003W, strain gim4, hits give low values 0.995 | locus YEL037C, strain rad23, hits give low values 0.976 | locus YEL061C, strain CIN8 (second series), hits give low values 0.957 | locus YEL061C, strain CIN8, hits give low values 0.988 | locus YER015W, strain faa2, hits give low values 0.985 | locus YER016W, strain bim1, hits give low values 0.984 | locus YER110C, hits give low values 1 | locus YER111C, strain swi4, hits give low values 0.938 | locus YER155C, strain BEM2 (second series), hits give low values 0.874 | locus YER155C, strain BEM2, hits give low values 0.979 | locus YER167W, strain BCK2, hits give low values 1.01 | locus YFR010W, strain ubp6, hits give low values 1.02 | locus YGL078C, strain dbp3, hits give low values 0.98 | locus YGL086W, strain mad1, hits give low values 1.01 | locus YGL167C, strain pmr1, hits give low values 0.943 | locus YGL173C, strain kem1, hits give low values 0.958 | locus YGL227W, strain vid30, hits give low values 0.975 | locus YGL240W, strain doc1, hits give low values 0.979 | locus YGL248W, strain PDE1, hits give low values 1 | locus YGL253W, strain hxk2, hits give low values 0.976 | locus YGR078C, strain PAC10, hits give low values 1.01 | locus YGR135W, strain pre9, hits give low values 1.01 | locus YGR229C, strain SMI1, hits give low values 0.999 | locus YGR252W, strain gcn5, hits give low values 1.05 | locus YHR013C, strain ard1, hits give low values 1.01 | locus YHR027C, strain rpn1, hits give low values 0.984 | locus YHR030C, strain SLT2, hits give low values 0.993 and 0.941 | locus YHR079C, strain IRE1 (second series), hits give low values 1 | locus YHR079C, strain IRE1, hits give low values 0.953 | locus YHR094C, strain hxt1, hits give low values 0.989 | locus YHR129C, strain ARP1, hits give low values 0.989 | locus YHR142W, strain chs7, hits give low values 1.02 | locus YHR200W, strain rpn10, hits give low values 1.02 | locus YIL066C, strain RNR3, hits give low values 0.992 | locus YIL073C, strain SPO22, hits give low values 1.06 | locus YIL125W, strain kgd1, hits give low values 0.997 | locus YIR030C, strain dcg1, hits give low values 1 | locus YJL092W, strain hpr5, hits give low values 0.967 | locus YJL095W, strain BCK1 (second series), hits give low values 0.992 | locus YJL095W, strain BCK1, hits give low values 1.01 and 0.953 | locus YJL115W, strain asf1, hits give low values 0.94 | locus YJL134W, strain LCB3, hits give low values 0.991 | locus YJL154C, strain vps35, hits give low values 0.99 | locus YJL164C, strain tpk1, hits give low values 0.999 | locus YJL166W, strain qcr8, hits give low values 0.992 | locus YJL168C, strain set2, hits give low values 1 | locus YJL187C, strain SWE1 (second series), hits give low values 1 | locus YJL187C, strain SWE1, hits give low values 0.971 | locus YJR043C, strain POL32, hits give low values 0.996 | locus YJR066W, strain TOR1, hits give low values 0.884
